For 40 compounds, Percent Effect results are on record in ChEMBL document CHEMBL3988442, “University of Dundee, Small-Polar-MMV Screening Library” (2021).

For the assay, the target named is AMP-activated protein kinase, AMPK (Homo sapiens) (UniProt P54646+O43741+P54619+Q9UGJ0+Q9Y478+Q13131+Q9UGI9). The assay is described as follows: AMP-dependent Kinase enzyme assay. An in vitro enzyme assay that detects ADP turnover that is directly proportional to AMPK activity. This uses naive AMPK that is activated during the assay with MK-8722. The note with it: 30 µM. Details: scale not given: direction of the effect not stated beside the values. The class given is functional.
With `CCC[C@H]1CN(C(=O)c2ccc3[nH]c(CO)nc3c2)C[C@@H]1N`, the Percent Effect came to 8.21%. On to `CN1CSC[C@H]1C(=O)N1CCC(Cc2ccccc2F)CC1`, for which the Percent Effect is 0.306%. Turning to `c1cnc(Nc2ccc(C3CCCCN3Cc3ccncc3)cn2)nc1` (stereo not given), the Percent Effect was 11.1%. Next, `Cc1cc(C)n(C2CN(c3nc(N)nc4c3CCCC4)C2)n1`: -1.57%; `c1cnc(N2CCCC(Cc3nccs3)C2)nc1` (stereo not given): 0.818%; `COc1ccc(Cn2c(Cc3c(C)n[nH]c3C)n[nH]c2=O)cc1`: -5.3%. Regarding `Cc1sc(C(=O)NS(C)(=O)=O)cc1-c1ccc(F)cc1`, the Percent Effect is -4.08%. For `CCC(C)Oc1ccc(CNCCNS(C)(=O)=O)cc1Cl` (stereo not given), the Percent Effect worked out at 5%. Next, `Cc1[nH]nc(CCC(=O)N2CCc3c(nc[nH]c3=O)C2)c1C`: 4.58%. `Cc1noc(C(C)C)c1C(=O)N1CCC(n2cccn2)CC1`: the Percent Effect came out at 4.03%.

Consider `O=C(c1ccncc1)N1CCCC(C2=Nc3ccccc3S(=O)(=O)N2)C1` (stereo not given), for which the Percent Effect was found to be 8.81%. Take `c1ccc(Cc2noc(-c3ccc(NCC4CCCCO4)nc3)n2)cc1` (stereo not given): the Percent Effect was determined as 3.99%.

For `CCN1CCC(NC(=O)N(C)Cc2csc3ccccc23)CC1`, the Percent Effect is -1.48%.

Turning to `CN1CC(C(=O)NCc2ccc(Br)cc2F)CC1=O` (stereo not given), the Percent Effect came to 8.64%.

With `Cn1cccc1CNCC1CCCn2cc(C(C)(C)C)nc21` (stereo not given), the Percent Effect was -0.856%.

Turning to `CN(C)S(=O)(=O)N1CCCCCC1c1cc(-c2ccc(F)cc2)no1` (stereo not given), the Percent Effect is 18%. `Cc1nc[nH]c1CN1CCC(C2CCN(CCc3ccccc3)C2)CC1` (stereo not given): the Percent Effect is -0.168%.

On to `CC(C)c1nnc(C2CCN(CC(=O)Nc3cccnc3)CC2)o1`, for which the Percent Effect is -5.27%. As to `COc1ccc(F)cc1CN(CC(N)=O)C(C)C`, the Percent Effect was -8.18%. In the case of `O=C(COc1cccnc1)NCc1nncn1C1CCCCC1`, the Percent Effect was -3.67%.

Turning to `CN(C)c1cccc(C(=O)Nc2cnn(CC(N)=O)c2)c1`, the Percent Effect was determined as 3.58%. With `CCN(Cc1ccccn1)C1CCN(c2ccccc2)C1=O` (stereo not given) the figure was -6.67%; with `COc1ccc(CC2(CO)CCN(c3cc(C#N)ccn3)CC2)cc1`, 112%; with `CCCc1cc(=O)[nH]c(-n2nc(-c3cccs3)cc2N)n1`, -6.1%.

For `Cc1nc(C)n(CCC(=O)NCC2CCCOC2)n1` (stereo not given), the Percent Effect was found to be 10.8%.

For the compound `CCNc1ncc(C(=O)NCc2csc(-c3ncccn3)n2)cn1`, the Percent Effect is 3.97%. With `c1ccc(Cc2noc(-c3ccc(NCC4COCCO4)nc3)n2)cc1` (stereo not given) the figure was 8.79%. In the case of `COc1cccc(CN(C)C(C)C(=O)Nc2nc(C)c(C)s2)c1` (stereo not given), the Percent Effect was determined as 5.13%. Next, `CN(C)c1nc2c(c(=O)[nH]1)Cc1ccccc1OC2`: 2.09%; `CN(Cc1cc(Br)cs1)Cc1nnsc1Cl`: 15.7%. Next, `Cn1ccnc1CN1CCN(Cc2cc(-c3ccccc3)no2)CC1`: -2.31%; `CCc1nc2n(n1)CC(NCC1=Cc3ccc(OC)cc3OC1)CC2` (stereo not given): 8.35%; `COc1ccc(CN(C)C(=O)CN2CC(n3cc(C)cn3)C2)cc1F`: -3.71%. In the case of `Cc1noc(C)c1CN1CCCC1c1nnc2ccccn12` (stereo not given), the Percent Effect was -3.49%. Next, `CN1CCCN(C[C@@H]2CN(c3nc(C(N)=O)cs3)C[C@@H]2CO)CC1`: -0.955%; `Cc1ccc(C(=O)NC2CCCN(CC(N)=O)C2)c(=O)[nH]1` (stereo not given): 2.52%; `C[C@@H]1CN(c2ccc(C#N)cn2)CC[C@@]1(O)C1CCOCC1`: -1.81%. `CC(NC(=O)c1ccc(C(N)=O)cc1)c1cccc(N2CCOC2=O)c1` (stereo not given): the Percent Effect is 4.89%. `CCc1ncc2c(n1)CN(c1cc(NCCO)nc(N)n1)C2`: the Percent Effect is -219%. Regarding `Cc1cccc(C2(CNC(=O)c3ccnc(N(C)C)c3)CCOCC2)c1`, the Percent Effect is -0.987%.
